PREPL inh – inhibitors of human prolyl oligopeptidase-like enzyme PREPL | Q4J6C6 | recombinant PREPL, fluorescence polarization activity-based probe | inhibition, % at 5.96 µM | 0.68% of 320,000 active; in the data active means inhibition above about 43%
Fam108B inh – Fam108B inhibition, counter-screen for RBBP9 inhibitors. recombinant Fam108B, FP-Rh probe fluorescence polarization. inhibition, % at 9.51 µM. 0.33% of 300,000 active. AID 1947;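 active means inhibition above the screen mean inhibition plus 3 SD, computed separately per campaign, cut at about 18% in these data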;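 further: inhibitors lower polarization as less probe binds the enzyme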
PME-1 primary – blocks human protein phosphatase methylesterase 1; AID 2130; recombinant PME-1, FP-Rh probe fluorescence polarization; 0.53% of 320,000 active; inhibition, % at 5.9 µM;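 active means inhibition above the campaign mean of all compounds plus 3 SD, cut at about 26% in these data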;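 further: competitive labeling of PME-1 active site by serine hydrolase directed probe; inhibitors block probe labeling so polarization falls and inhibition rises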
Target sequence (Q9Y570 whole entry, looked up): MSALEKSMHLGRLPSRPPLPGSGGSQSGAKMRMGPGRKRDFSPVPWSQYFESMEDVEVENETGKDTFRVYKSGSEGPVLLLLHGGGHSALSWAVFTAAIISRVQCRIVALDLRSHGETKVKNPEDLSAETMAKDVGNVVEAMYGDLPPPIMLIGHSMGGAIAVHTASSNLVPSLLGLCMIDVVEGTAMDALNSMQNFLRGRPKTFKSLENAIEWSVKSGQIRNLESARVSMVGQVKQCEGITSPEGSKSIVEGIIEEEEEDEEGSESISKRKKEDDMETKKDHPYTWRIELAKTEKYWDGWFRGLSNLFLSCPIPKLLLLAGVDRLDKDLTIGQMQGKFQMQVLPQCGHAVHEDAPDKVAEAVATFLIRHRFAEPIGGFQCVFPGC
LYPLA2 counter – LYPLA2 (human) inhibition in PME1 counter-screen | recombinant LYPLA2, FP-Rh probe fluorescence polarization | inhibition, % at 5.9 µM | 0.38% of 320,000 active | O95372;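 active means inhibition above the screen-wide mean plus 3 SD, limit set per campaign, cut at about 26% in these data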
LYPLA1 counter – blocks human lysophospholipase 1, a PME1 counter-screen; recombinant LYPLA1, FP-Rh probe fluorescence polarization; O75608; inhibition, % at 5.9 µM; 0.16% of 320,000 active;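 active means inhibition above the mean of all tested compounds plus 3 SD, set per campaign, cut at about 14% in these data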;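 further: inhibitors block serine hydrolase probe labeling of LYPLA1 so polarization falls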
Target sequence (O75608 whole entry, looked up): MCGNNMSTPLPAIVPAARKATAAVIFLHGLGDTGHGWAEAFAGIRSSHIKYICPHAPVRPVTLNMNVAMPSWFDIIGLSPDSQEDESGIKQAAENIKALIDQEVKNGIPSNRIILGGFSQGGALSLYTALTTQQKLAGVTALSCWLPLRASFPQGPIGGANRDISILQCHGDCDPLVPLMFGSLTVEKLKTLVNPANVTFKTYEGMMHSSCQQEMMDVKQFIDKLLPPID
GSTO1 counter – GSTO1 inhibition, counter-screen for RBBP9 inhibitors. inhibition, % at 5.96 µM. AID 1974. P78417. 1.1% of 300,000 active. recombinant GSTO1, activity-based probe fluorescence polarization;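 active means inhibition above the campaign mean inhibition plus 3 SD, cut at about 35% in these data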
GSTO1 inh conf – confirmation of human GSTO1 inhibitors; shares compounds with GSTO1 counter; recombinant GSTO1, probe fluorescence polarization; inhibition, % at 5.96 µM; 54% of 2,400 active; AID 2176;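 active means inhibition above the primary screen's cutoff, its mean inhibition plus 3 SD, cut at about 35% in these data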;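 further: loss of polarization as inhibitors block binding of rhodamine sulfonate ester activity probe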
GSTO1 recomb ABPP – blocks recombinant human glutathione S-transferase omega 1. shares compounds with GSTO1 counter. recombinant GSTO1, gel ABPP SE-Rh probe fluorescence. inhibition, % at 1 µM. 30% of 130 active. AID 463110;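 active means inhibition of the enzyme GSTO1 above about 75%, limit read from the data; inactive means inhibition below that limit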
Of the large screens only hits and unclear results are named; the others gave an inactive call (follow-up assays come after a bar, where shown). A selection: hits, their analogues and other compounds. The true share with any hit is near 2%.

COc1cccc(/C=N/NC(=O)NC2CCCCC2)c1O	GSTO1 counter 38.3 | GSTO1 inh conf inactive
Nc1ccc(C(=O)N/N=C\c2ccc(OC(=O)c3ccccc3Cl)cc2)cc1	none
COc1ccc(N/N=C(C)/C(=N/O)C(=O)Nc2ccccc2)cc1	GSTO1 counter 40 | GSTO1 inh conf inactive
COCC(=O)OCC(=O)Nc1ccc(Cl)cc1[N+](=O)[O-]	none
CCOc1cc(CNc2ccc(O)cc2)cc(Br)c1OCc1ccccc1F	GSTO1 counter 80 | GSTO1 inh conf inactive
COc1cc(NC(=O)CN2C(=O)C(=O)N(C3CCCC3)C2=O)cc(OC)c1	none (no result: Fam108B inh, GSTO1 counter)
c1cc2c3c(cccc3c1)NC1(CCCCCC1)N2	PREPL inh 52.1, GSTO1 counter 53.2 | GSTO1 inh conf inactive
Cc1ccc(S(=O)(=O)N(CC2CO2)c2ccccc2[N+](=O)[O-])cc1 (centres undefined)	GSTO1 counter 78 | GSTO1 inh conf 93 | GSTO1 recomb ABPP inactive
CC1OC(Nc2cccc3ccccc23)C(O)C(O)C1O (centres undefined)	GSTO1 counter 49 | GSTO1 inh conf inactive
Cc1cc[n+](C2=C([O-])c3ccccc3C(=O)/C2=N\S(=O)(=O)c2cccs2)cc1C	GSTO1 counter 90.3 | GSTO1 inh conf 89.7
COc1cc(CNc2ccc(N3CCCCC3)cc2)ccc1OCC(=O)NC(C)(C)C	GSTO1 counter 47 | GSTO1 inh conf inactive
Cc1ccc(S(=O)(=O)Nc2cccnc2Oc2ccc(Cl)cc2)cc1	none
C[C@H](CO)N1C[C@H](C)[C@@H](CN(C)S(=O)(=O)c2ccccc2)Oc2c(NS(=O)(=O)c3ccccc3)cccc2C1=O	none (no result: Fam108B inh, PME-1 primary, LYPLA2 counter, LYPLA1 counter, GSTO1 counter)
Cc1cc2nc(CCl)cc(=O)n2[nH]1	GSTO1 counter 103.8 | GSTO1 inh conf 92.7 | GSTO1 recomb ABPP inactive
O=[N+]([O-])c1ccc(O)c(C=Nc2cccc3ccccc23)c1	GSTO1 counter 51.9 | GSTO1 inh conf inactive
O=Nc1c(O)[nH]c2ccc(F)cc12	none
COc1ccc(C2(C)NC(=O)N(CC(=O)NCCC3=CCCCC3)C2=O)cc1OC (centres undefined)	GSTO1 counter 39.0 | GSTO1 inh conf inactive
CCc1ccc(NC(=O)COn2nnc3ccc(S(=O)(=O)N(C)C)cc32)cc1	none
COc1ccc(OC)c(N)c1	GSTO1 counter 45.5 | GSTO1 inh conf inactive
CC(C)N(CCNS(=O)(=O)c1ccc(Cl)cc1)C(C)C	none
COCCNC(=S)N1CCN(Cc2ccc3c(c2)OCO3)CC1	none
CCCCc1nc(SCC(=O)N2CCOCC2)c2c(=O)n(C)c(=O)n(C)c2n1	none
COc1ccc(C(C(=O)NC2CCCC2)N(C(=O)c2ccoc2C)c2ccc(C)cc2)cc1 (centres undefined)	none
COc1cc(/C=C2/C(=O)N(c3ccc([N+](=O)[O-])cc3)N=C2N2CCOCC2)ccc1O	GSTO1 counter 89 | GSTO1 inh conf inactive
Oc1ccc(NCc2ccccc2OCc2ccccc2)cc1	GSTO1 counter 83.9 | GSTO1 inh conf inactive
O=[N+]([O-])c1ccc(N(CC2CO2)S(=O)(=O)c2ccccc2)cc1 (centres undefined)	GSTO1 counter 85.2 | GSTO1 inh conf 91.6 | GSTO1 recomb ABPP inactive
O=C(c1ccc(=O)[nH]n1)N1CCc2ccccc2C1	none
COc1ccc(S(=O)(=O)NCC(c2ccc3c(c2)OCO3)N2CCOCC2)cc1 (centres undefined)	none
COc1cccc(-c2nc(CCl)cs2)c1OC	GSTO1 counter 60.9 | GSTO1 inh conf 99.4 | GSTO1 recomb ABPP inactive
CCN1CCN(C2=C(NS(=O)(=O)c3ccc(NC(C)=O)cc3)C(=O)c3ccccc3C2=O)CC1	GSTO1 counter 50 | GSTO1 inh conf inactive
COc1ccc(NC(=O)CN(C)C(=O)c2cc3c(s2)CCC3)cc1	GSTO1 counter 59 | GSTO1 inh conf inactive
CC(=O)Nc1ccc(S(=O)(=O)NC2=C(N3CCN(C)CC3)C(=O)c3ccccc3C2=O)cc1	GSTO1 counter 43 | GSTO1 inh conf 38
Cc1ccc(/C=C2\SC(=S)N(CCC(=O)NNC(=O)c3cccnc3)C2=O)cc1	GSTO1 counter 39 | GSTO1 inh conf inactive
COc1ccc(C2(CNC(=O)c3ccccc3[N+](=O)[O-])CCOCC2)cc1	none
O=C(N/N=C/c1ccc(F)cc1)c1cc(-c2ccco2)nc2ccccc12	GSTO1 counter 57 | GSTO1 inh conf inactive
Cc1nnc(NC(=O)c2cc(-c3ccco3)nc3ccccc23)s1	GSTO1 counter 40 | GSTO1 inh conf inactive
COC(=O)c1ccc(NC(=O)c2ccc3c(c2)NC(=O)C2CCCN32)cc1 (centres undefined)	none (no result: Fam108B inh, GSTO1 counter)
Cc1ccc(S(=O)(=O)Nc2cc(Cl)c(O)c3ncccc23)cc1	GSTO1 counter 61 | GSTO1 inh conf inactive
Cc1cc(Nc2cccc(C(=O)O)c2)n2ncnc2n1	GSTO1 counter 85.8 | GSTO1 inh conf inactive
CCc1cc(CNC(=O)CC2C(=O)NCCN2Cc2cccc(OC)c2)on1 (centres undefined)	none
O=C(Cc1cc(=O)[nH][nH]1)N/N=C/C(Cl)=C/c1ccccc1	GSTO1 counter 54.0 | GSTO1 inh conf inactive
CC(C)N(Cc1nnc(-c2ccc(Cl)cc2)o1)C(=O)c1cc2ccccc2o1	none (no result: Fam108B inh, GSTO1 counter)
CC(=O)Oc1ccc2oc(/C=C/N(C)C)c([N+](=O)[O-])c2c1	none
COCCn1c(N)c(S(=O)(=O)c2cccs2)c2nc3ccccc3nc21	GSTO1 counter 81.0 | GSTO1 inh conf inactive
CCCC[n+]1ccn(-c2nc3ccccc3nc2[N-]S(=O)(=O)c2ccccc2)c1	none
O=C(NC1CCCC1)c1cccc(Oc2ccccc2)c1	none
COc1ccc(S(=O)(=O)c2ccc(OCC3CO3)cc2)cc1 (centres undefined)	none
Cn1nc(C(=O)NNC(=O)C(CCC(N)=O)NS(=O)(=O)c2ccc(Cl)cc2)c2ccccc2c1=O (centres undefined)	none (no result: Fam108B inh, GSTO1 counter)
O=[N+]([O-])c1ccc(CN2CCCCCC2)cc1	none
O=C(CSc1ncc(-c2ccccc2)n1C1CCCC1)N1CCc2ccccc21	GSTO1 counter 39.3 | GSTO1 inh conf inactive
Cc1ccc(NC(=O)CSCC(=O)OC(C)C(=O)Nc2ccc(S(N)(=O)=O)cc2)c(C)c1 (centres undefined)	none
Cc1cc(C)c[n+](C2=C([O-])c3ccccc3C(=O)/C2=N\S(=O)(=O)c2cccs2)c1	GSTO1 counter 80.8 | GSTO1 inh conf 87.5
Cc1ccc2c(c1)N(CC(=O)N1CCCCC1C)C(=O)CO2 (centres undefined)	none
CC(=O)c1cccc(NC(=O)CN2C(=O)C(=O)N(Cc3ccco3)C2=O)c1	none (no result: Fam108B inh, GSTO1 counter)
COc1ccccc1/C=C1\SC(=O)N(CCC(=O)NNC(=O)c2ccccc2Cl)C1=O	GSTO1 counter 51 | GSTO1 inh conf inactive

Screens as filed in PubChem BioAssay.
